The full list was thinned out, with hits kept by preference.
Calb biofilm kill: kills Candida albicans biofilms; C. albicans biofilm + clotrimazole, Alamar Blue; 85,000 compounds, 0.14% hits; inhibition, % at 6 µM;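 active = inhibition above 20%; inactive = inhibition below 20%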;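 note: preformed 24 hr biofilms exposed to compound for 48 hr; 0% = biofilm without compound and 100% = blank killed by clotrimazole plus chlorhexidine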
FXIIa mix inh: factor XIIa (human) inhibition, mixture screen | purified FXIIa, fluorogenic substrate, pooled mixtures | inhibition, % at 5 µM | 62,000 compounds, 0.2% hits;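 note: 0% = enzyme without compound and 100% = no enzyme blank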
HePTP inh: inhibitors of human HePTP phosphatase. 110,000 compounds, 0.64% hits. recombinant HePTP phosphatase activity, OD absorbance. inhibition, % at 20 µM; in the data active = inhibition above about 50%;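 note: plate controls were vehicle for no effect and reference inhibitor for full effect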
D1 mod: allosterically modulates the human D1 dopamine receptor. B-score at 10 µM. 58,000 compounds, 5.9% hits. P21728. HEK293 D1, CRE-luciferase, dopamine EC30 potentiation; actives deviate in either direction;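 active = luminescence count or its row- and column-corrected plate score outside the 99.7% band of the plate's sample wells, on either side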
FXIa inh mix: factor XIa (human) inhibition, mixture screen. P03951. purified FXIa, fluorogenic substrate, pooled mixtures. inhibition, % at 5 µM. 62,000 compounds, 0.19% hits. AID 680;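 note: each value is inhibition by a whole ten-compound pool holding the compound; 0% = enzyme with no mixture and 100% = wells lacking enzyme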
TNAP act mid DEA: human TNAP activation, intermediate phosphate acceptor; P05186; purified TNAP, CDP-star luminescence, 100 mM DEA, 30 min; hits give high values; scale: 0 levamisole-inhibited, 1 vehicle-only enzyme; activation factor at 20 µM; 64,000 tested, under 10 active;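 active = activation factor of at least 2 at 20 µM, relative to controls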
Target sequence (P05186 whole entry, looked up): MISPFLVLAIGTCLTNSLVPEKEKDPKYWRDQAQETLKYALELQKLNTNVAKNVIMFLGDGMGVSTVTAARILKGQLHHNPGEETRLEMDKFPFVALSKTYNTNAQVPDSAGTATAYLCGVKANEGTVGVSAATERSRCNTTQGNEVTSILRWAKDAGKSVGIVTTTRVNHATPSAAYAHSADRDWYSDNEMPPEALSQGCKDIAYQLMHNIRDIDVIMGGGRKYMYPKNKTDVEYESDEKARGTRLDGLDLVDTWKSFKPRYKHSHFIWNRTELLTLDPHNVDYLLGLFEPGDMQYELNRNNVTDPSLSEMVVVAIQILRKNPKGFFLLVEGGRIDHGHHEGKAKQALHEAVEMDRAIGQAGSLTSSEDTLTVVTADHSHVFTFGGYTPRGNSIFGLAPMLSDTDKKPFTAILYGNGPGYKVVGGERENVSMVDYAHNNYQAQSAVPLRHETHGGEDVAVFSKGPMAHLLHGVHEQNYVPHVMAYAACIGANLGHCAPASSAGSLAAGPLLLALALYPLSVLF
The depositor's hits bear a star; . = no result shown. Cut-off read from the data, not from the text of the source, unless noted: active = inhibition above about 20% (passing the limit was not always enough); inactive = the rest.

SMILES	Calb biofilm kill	FXIIa mix inh	HePTP inh	D1 mod	FXIa inh mix	TNAP act mid DEA
CCOc1ccc(-c2nc(Cc3ccc(OC)cc3)no2)cc1	.	.	0	.	.	.
Nc1ccc(C(=O)Nc2nc3ccccc3s2)cc1	8	6	1	-6.6*	10	1
CCC(C)c1ccc(NC(=O)Cc2ccccc2OC)cc1 (stereo unspecified)	.	.	5	.	.	.
C=CCN=C1CC(C)(C)CC(=O)/C1=C(/O)CCC	.	.	102*	.	.	.
NNc1ccc(/C=C/c2ccc(NN)cc2S(=O)(=O)O)c(S(=O)(=O)O)c1	.	.	94*	.	.	.
CCOC(=O)c1c(C2COc3ccccc3O2)csc1NC(=O)c1ccccc1 (stereo unspecified)	0	.	.	.	.	.
Cc1onc(-c2ccccc2Cl)c1C(=O)N1CCc2ccccc21	1	5	12	-2.8*	21	0.9
O=C(Nc1nnc(-c2ccco2)s1)c1ccccc1	2	-14	7	-4.5*	6	1
CC(C)=CC(=O)Nc1ccc2c(c1)OCO2	0	3	4	-5.2*	5	0.9
COCCOC(=O)C1=C(C)NC2=C(C(=O)CC(C)(C)C2)C1c1cccc(Cl)c1 (stereo unspecified)	.	.	-19	.	.	.
Cc1onc(-c2ccccc2Cl)c1C(=O)N1CCCc2ccccc21	4	-18	9	-0.66	2	1.1
Cc1ccc(NC(=O)N(Cc2ccccc2)C(C)C2CC2)cc1 (stereo unspecified)	.	.	102*	.	.	.
CN1CCN(c2ccc(NC(=O)COc3ccccc3Cl)cc2)CC1	8	6	-11	-4.1*	6	1
CCOC(=O)C1=NN(C(=O)c2cccc([N+](=O)[O-])c2)C(O)(c2ccc(Cl)cc2)C1 (stereo unspecified)	.	.	104*	.	.	.
COC(=O)c1c(NC(=O)/C=C/c2ccco2)sc(C)c1C	.	.	-5	.	.	.
CCCCOc1ccccc1NC(=O)c1ccc(OC)c(OC)c1	.	.	3	.	.	.
CN(C)C1(c2cccs2)CS(=O)(=O)C1	.	.	102*	.	.	.
COCCNC(=O)c1cc(-c2ccc(Cl)c(Cl)c2)on1	11	13	4	0.59	2	0.9
COc1cc(NC(=O)c2ccc3c(c2)C(=O)N(c2ccccc2OC)C3=O)c(C(=O)O)cc1OC	.	.	0	.	.	.
C(=Nc1ccc2c(c1)OCCOCCOc1cc(N=Cc3ccccc3)ccc1OCCOCCO2)c1ccccc1	.	.	0	.	.	.
Cc1ccc(N=C2NC(=O)/C(=C/c3ccc(O)c([N+](=O)[O-])c3)S2)cc1Cl	.	.	102*	.	.	.
CCOc1ccc(/C=N/NC(=O)CN(c2ccc(C)cc2)S(=O)(=O)c2ccccc2)cc1	.	.	5	.	.	.
O=C(Nc1ccc(Br)cc1F)C(Sc1ccccc1)c1ccccc1 (stereo unspecified)	.	.	7	.	.	.
COc1ccc(-c2nn3c(C4CCCCC4)nnc3s2)cc1OC	11	.	-3	.	.	0.9
COC(=O)c1c(NC(=O)Cc2ccccc2)sc(C)c1C	3	.	7	.	.	.
SMILES	Calb biofilm kill	FXIIa mix inh	HePTP inh	D1 mod	FXIa inh mix	TNAP act mid DEA
CC(=O)Nc1ccc(NS(=O)(=O)c2cccc3c2C(=O)c2ccccc2C3=O)cc1	.	.	102*	.	.	.
COc1ccc(NC(=O)c2oc3ccc(S(=O)(=O)N4CCC5(CC4)OCCO5)cc3c2C)cc1	7	0	-5	-3.3*	-31	0.9
c1ccc(-c2cc3c(N4CCOCC4)ncnc3s2)cc1	-9	7	12	14*	6	0.9
Clc1ccc(OCc2nc(-c3ccccn3)no2)c(Br)c1	7	0	1	-6.9*	-3	0.8
CC1CCCCN1CCNC(=O)CN1C(=O)COc2ccccc21 (stereo unspecified)	5	-3	-3	-3.5*	-3	0.9
O=C(N/N=C\c1ccccc1C(F)(F)F)c1n[nH]c2c1CCCC2	.	.	-1	.	.	.
CCOC(=O)c1sc(NC(=O)CN2CCOCC2)c(C(=O)OCC)c1C	.	.	6	.	.	.
Cc1ccc(-n2nc3cc(C)c(NC(=O)c4ccccc4Br)cc3n2)cc1	.	.	-15	.	.	.
Cc1ccc(-c2ccc(/C=C3/SC(=S)NC3=O)o2)cc1Cl	.	.	8	.	.	.
O=C(NCCN1CCN(c2ccccc2F)CC1)C1CCCN(S(=O)(=O)c2cnc[nH]2)C1 (stereo unspecified)	2	4	-2	-3.2*	5	1
COc1cc2c(cc1NC(=O)c1cc([N+](=O)[O-])ccc1Cl)oc1ccccc12	.	.	34	.	.	.
C=C(C)COc1ccc(-c2nc(N)ncc2-c2ccc(OC)cc2)c(O)c1	9	7	4	3.4*	-11	0.9
COc1cccc(CN2CCN(Cc3ccccn3)CC2)c1OC	.	.	-5	.	.	.
O=C1C2C3C=CC(C4CC34)C2C(=O)N1c1ccccc1F (stereo unspecified)	.	.	6	.	.	.
O=C(CCNC(=O)OCc1ccccc1)Oc1cc2oc(=O)cc(-c3ccccc3)c2cc1Cl	.	.	5	.	.	.
COc1ccc2[nH]c3nc(SC(C)C)nnc3c2c1	0	-24	6	-4*	3	1
CCOC(=O)c1c(NC(=O)CSc2n[nH]c(-c3ccco3)n2)sc(C)c1C	7	0	10	6.9*	3	0.9
CCOC(=O)c1ccc2nc(C)c3c(c2c1)OC(C)C3 (stereo unspecified)	2	3	6	-2.7*	8	0.8
Oc1[nH]c2ccccc2c1C=Nc1ccc2c(c1)OCCO2	-4	1	7	-2.9*	10	0.8
CCOc1ccc(OCC)c(NC(=O)CN(c2ccc(C)cc2)S(=O)(=O)c2c(C)noc2C)c1	2	7	-4	4.7*	-7	0.9
CC1=NN(c2cccc(C(=O)O)c2)C(=O)/C1=C\c1ccc(C)cc1	.	.	-12	.	.	.
O=C(COc1ccc2ccc(=O)oc2c1)Nc1ccccn1	.	.	11	.	.	.
Cc1cc(-c2ccco2)c(C#N)c(SCC(=O)c2ccc(O)c(O)c2)n1	.	.	11	.	.	.
COc1ccc(OC)c(NC(=O)CN(c2ccc(C(C)C)cc2)S(=O)(=O)c2c(C)noc2C)c1	6	-17	1	-0.039	27	0.9
O=C(Nc1nc2ccccc2s1)c1ccncc1	.	.	-3	.	.	.
SMILES	Calb biofilm kill	FXIIa mix inh	HePTP inh	D1 mod	FXIa inh mix	TNAP act mid DEA
COc1cccc2c1NC(C(=O)O)C1CC=CC21 (stereo unspecified)	.	6	.	-0.048	9	0.8
COc1ccc2nc(NC(=O)C3CCN(S(=O)(=O)c4cnc[nH]4)CC3)sc2c1	-2	8	6	-4.9*	5	0.8
CCN(CC)c1ccc(N2C(=O)/C(=C/c3ccc(C(=O)O)cc3)SC2=S)cc1	.	.	104*	.	.	.
COc1cc(S(=O)(=O)N2CCCCC2)ccc1NC=O	-5	12	10	-4.2*	4	1
CCC(=O)NC(C)C(c1cccs1)N1CCN(Cc2ccccc2)CC1 (stereo unspecified)	6	.	.	.	.	.
Cc1ccc(NC2=NC3(CCCCC3)N=C(N)N2)c(C)c1	6	-19	0	-4.1*	2	0.9
N#Cc1nc(-c2cccs2)oc1NCCN1CCOCC1	1	28	8	.	2	0.9
